DAX1 inh-1: DAX1 (NR0B1) inhibition, primary screen; inhibition, % at 6.8 µM; HEK293T StAR-luciferase reporter, SF-1/DAX-1 repression relief; 370,000 tested, 1.1% active;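 active = inhibition above the mean over all tested compounds plus 3 SD, cut at about 3.6% in these data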;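 also: 0% = DAX-1 cells with DMSO and 100% = cells lacking DAX-1 with DMSO; higher inhibition means more luminescence from relief of DAX-1 repression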
DAX1 inh-2: NR0B1 (DAX1) inhibition; HEK293 Gal4-DAX1 luciferase reporter, luminescence; AID 504766; P51843; inhibition, % at 6.75 µM; 340,000 tested, 0.99% active;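 active = inhibition above the mean over all tested compounds plus 3 SD, cut at about 4.2% in these data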;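 also: 0% = DAX1-transfected cells with DMSO and 100% = empty-vector control cells with DMSO; inhibition shows as a rise in luminescence from relieved DAX1 repression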
Target sequence (P51843 207-470 limits assumed): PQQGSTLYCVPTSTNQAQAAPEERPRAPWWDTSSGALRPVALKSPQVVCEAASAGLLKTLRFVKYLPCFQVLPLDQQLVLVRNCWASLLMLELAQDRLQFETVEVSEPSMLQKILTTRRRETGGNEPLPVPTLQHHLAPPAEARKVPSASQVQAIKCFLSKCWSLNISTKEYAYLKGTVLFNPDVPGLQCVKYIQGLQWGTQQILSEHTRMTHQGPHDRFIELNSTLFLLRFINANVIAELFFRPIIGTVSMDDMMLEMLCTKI
ssDAF-12 act: activates DAF-12 receptor from parasite S. stercoralis; HEK293 ssDAF-12/GRIP1 lit1-tk-luc reporter, luminescence; % of 3 µM dafachronic acid response; activation, % at 6.8 µM; 370,000 tested, 1% active; AID 652126;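 active = activation above the mean over all tested compounds plus 3 SD, cut at about 0.9% in these data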;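 also: 0% = DMSO-only wells and 100% = 3 µM delta7-dafachronic acid wells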
hcDAF12 agonist: H. contortus DAF-12 activation, primary screen. 370,000 tested, 1.4% active. HEK293 hcDAF-12 lit1-tk-luc reporter, luminescence; 0% DMSO, 100% Δ7-dafachronic acid. activation, % at 6.8 µM;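 active = activation above the mean of all tested compounds plus 3 SD, cut at about 5.5% in these data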;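 also: 100% = response to 3 µM Δ7-dafachronic acid high control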
hgDAF12 agonist: hgDAF-12 agonism, primary luciferase screen. HEK293 GAL4-hgDAF12 UAS-luciferase reporter, agonist luminescence; normalized to butyrate control. 370,000 tested, 1.8% active. activation, % at 6.8 µM;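 active = activation above a cutoff set at the mean of all screened compounds plus 3 SD, cut at about 10% in these data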;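 also: 0% = DMSO wells and 100% = sodium butyrate wells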
SMARCA2 act: SMARCA2 function activation, primary screen. AID 652017. MG213 cells, MMTV-luciferase reporter, dexamethasone, overnight. activation, % at 9.1 µM. 370,000 tested, 1% active; in the data active = activation above about 7.8%;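 also: 0% = vehicle wells and 100% = reference activator wells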
SMARCA2 act conf: confirmation of SMARCA2 (BRM) function activators. shares compounds with SMARCA2 act. MG213 cells, MMTV-luciferase with dexamethasone, luminescence, overnight; MG213 cells expressing E1A, Rb sequestered; DMSO wells 0%, reference activator 100%. activation, % at 9.1 µM. 3,500 tested, 30% active;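 active = activation above its plate's cutoff, the mean activation of tested wells plus 3 SD, cut at about 7.9% in these data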
GAL4-VP16 Luc: counter-screen for SMARCA2 activators: GAL4-VP16 luciferase reporter activation. 3,500 tested, 41% active. shares compounds with SMARCA2 act. AID 686939. activation, % at 9.1 µM. HEK293 GAL4-VP16 pG5luc reporter, luciferase luminescence; scaled: DMSO wells 0%, SAHA wells 100%;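 active = activation above the solvent-only control well mean plus 3 SD, averaged across control plates, cut at about 5.2% in these data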
Numbers without * were called inactive; x = not tested or not shown. This is a sample that favours compounds with a hit; in the whole collection about 4.8% have one here.

SMILES	DAX1 inh-1	DAX1 inh-2	ssDAF-12 act	hcDAF12 agonist	hgDAF12 agonist	SMARCA2 act	SMARCA2 act conf	GAL4-VP16 Luc
COCCNC(=O)/C(C#N)=C/C=C/c1ccccc1[N+](=O)[O-]	-1.7	-1.0	-0.7	-0.9	-6.2	12.2*	17.9*	0.5
COc1ccc(-c2noc(C3CCCN(C(=O)Nc4cc(C)cc(C)c4)C3)n2)cc1 (configuration not stated)	1.4	x	-0.1	2.1	2.2	10.2*	0.5	9.7*
N/C(Cc1cccs1)=N\OC(=O)COc1ccccc1Cl	1.4	0.8	0.1	0.4	7.6	8.4*	4.0	6.8*
O=C(NCCc1ccccc1)c1ccc(Cl)c([N+](=O)[O-])c1	1.8	1.2	-0.5	2.2	8.9	9.9*	0.9	8.6*
CCOC(CN=c1nc(N(C)C)ss1)OCC	-0.6	-2.3	-1.8	-2.0	-3.0	14.4*	5.4	5.7*
Cc1occc1C(=O)N/N=C/c1ccccc1[N+](=O)[O-]	1.3	2.3	-0.8	3.3	8.2	8.2*	6.3	9.0*
COCc1[nH]nc2c1C(c1ccc(Br)cc1)N(Cc1ccccc1)C2=O (configuration not stated)	-0.2	x	-1.3	-0.4	-1.4	2.2	x	x
Cc1ccccc1NC(=O)CN1C(=O)CCSc2ccccc21	-1.6	x	-1.6	-0.3	-5.3	-5.8	x	x
Cc1nc2cc3nc(C)sc3cc2s1	2.1	0.3	-0.7	0.6	2.4	9.0*	8.7*	6.7*
O=C1NC(c2ccccc2Cl)=N/C1=C/c1ccco1	0.2	4.1	-0.2	0.7	5.4	18.4*	9.7*	8.1*
COc1cc(/C=N/Nc2ccc(C(F)(F)F)cn2)ccc1O	0.1	-0.6	0.2	2.8	4.4	0.7	x	x
Nc1nc(Nc2ccccc2)sc1C(=O)c1ccccc1	0.7	-1.1	-2.2	-1.9	6.9	10.6*	12.1*	8.1*
COc1ccc(S(=O)(=O)N(C)C[C@H]2OCc3cn(nn3)CCCC(=O)N([C@H](C)CO)C[C@@H]2C)cc1	0.2	1.6	-1.3	0.2	-0.6	7.7	x	x
Nc1ccn([C@@H]2O[C@H](C(=O)N[C@H](Cc3ccccc3)C(=O)N3CCN(CC(=O)N4CCCC4)CC3)[C@@H](O)[C@H]2O)c(=O)n1	-1.1	x	-1.1	0.2	-2.2	-5.1	x	x
Fc1ccccc1/C=N/Nc1ncnc2nc[nH]c12	3.8*	2.4	-0.8	-0.7	1.0	9.6*	16.6*	5.8*
CC(C)Oc1ccc(CNC(=S)N/N=C/c2ccc([N+](=O)[O-])cc2)cc1	-0.4	2.4	-1.7	-2.3	6.3	10.2*	-0.7	4.1
c1ccc2sc(-c3csc4c3CCNC4)nc2c1	x	x	-1.5	1.9	6.9	x	x	x
Cc1ccc2c(c1)cc(CN(Cc1ccco1)C(=O)N1CCOCC1)c1nnnn12	0.6	1.3	-1.5	-1.4	0.3	8.6*	12.0*	3.3
COc1cccc(OCc2cc(C(=O)N(C)C3CCOCC3)no2)c1	0.0	0.3	-0.8	4.0	0.7	-0.9	x	x
CCOC(=O)Cn1cc(CN2C(C(=O)OC)CN(Cc3ccccc3)CCS2(=O)=O)nn1 (configuration not stated)	-0.2	x	-0.5	2.0	-0.5	-0.8	x	x
O=C(c1ccncc1)N1CC[C@H]2[C@H](CCCN2Cc2ccccc2)C1	0.6	x	-1.1	-2.3	2.2	0.4	x	x
CCCn1nc(C(=O)N2CCN(c3ccccn3)CC2)c2ccccc2c1=O	0.1	0.1	-1.0	-1.5	-2.1	8.1*	-1.7	1.9
C[C@H](NC(=O)C[C@@H]1C[C@@H]2c3cc(NC(=O)C4CCC4)ccc3O[C@@H]2[C@@H](CO)O1)c1ccccc1	-1.5	x	-1.2	-1.7	1.2	-4.3	x	x
O=C(Cc1ccccc1)N(c1ccc(F)cc1)C1C=CS(=O)(=O)C1 (configuration not stated)	-0.2	2.4	-1.5	1.8	1.9	9.9*	-2.3	0.5
O=C(COc1ccccc1Cl)NC(=S)Nc1ccccc1N1CCCC1	0.2	0.3	-0.8	1.4	-2.0	11.0*	-3.4	0.4
SMILES	DAX1 inh-1	DAX1 inh-2	ssDAF-12 act	hcDAF12 agonist	hgDAF12 agonist	SMARCA2 act	SMARCA2 act conf	GAL4-VP16 Luc
COc1ccc(C(=O)c2sc(Nc3ccccc3)nc2N)cc1	-0.7	2.3	-1.7	-4.2	-0.7	5.8	x	x
COC(=O)[C@]12C[C@H](CC(=O)NCc3cccc(C(F)(F)F)c3)C(=O)N(Cc3ccccc3)C1=C[C@H](C(C)(C)C)O[C@@H]2C	-0.5	x	-1.2	-0.6	-1.1	-8.6	x	x
CC1=C(C(=O)Nc2ccccn2)C(c2ccc(N(C)C)cc2)n2ncnc2N1 (configuration not stated)	1.8	0.3	0.2	4.3	11.0*	8.1*	1.0	-0.6
COc1ccc(S[C@]2(C(=O)N3CCN(c4ncccn4)CC3)CC(=O)N(c3ccccc3)[C@@H]2c2ccc(OC)cc2)cc1	-1.9	x	-1.3	-2.3	-0.6	-2.5	x	x
COc1cc(NC(=O)CSc2nc(C)cc(=O)[nH]2)cc(OC)c1	-1.3	x	-1.9	-2.8	-1.2	-5.9	x	x
Cc1cc(C(=O)N/N=C(\CCC(=O)O)c2cccs2)c2ccccc2n1	-2.5	-1.8	-0.8	0.3	1.5	-4.8	x	x
OC(c1ccccc1)(c1ccccc1)c1cnc2ccccn12	x	x	-1.3	-2.0	-2.4	x	x	x
O=C(COC(=O)c1cccnc1Cl)Nc1nc(-c2ccccc2)cs1	1.1	-0.2	-1.7	0.8	4.6	9.9*	0.8	2.3
O=C(Nc1ccccc1)c1ccncc1	0.1	-0.6	-0.9	-0.6	-0.8	-1.8	x	x
Nc1cccc(N=[N+]([O-])c2cccc(N)c2)c1	0.8	0.5	-0.4	-0.2	11.3*	8.8*	12.5*	6.9*
Cc1ccccc1N/C(SCc1cccc(Br)c1)=C(/C#N)C(N)=O	-0.2	0.5	-1.1	0.5	-1.6	9.7*	-3.9	0.5
CN(C)c1ccc(/C=C/C(=O)c2ccccc2)cc1[N+](=O)[O-]	0.7	0.9	-1.0	1.1	4.4	9.3*	7.0	1.5
O=C(Nc1cccc(-c2nn[nH]n2)c1)c1cccs1	0.3	0.9	-1.1	-1.1	-2.6	0.3	x	x
CCOC(=O)c1sc(NC(=O)c2ccc3nc[nH]c3c2)nc1C	0.2	0.1	-0.5	0.3	4.1	1.7	x	x
COc1cccc(C(=O)Nc2ccc(NC(=O)C(C)C)nc2)c1	0.1	1.8	-1.2	-1.4	-2.7	8.5*	1.6	2.9
CCCC(=O)NCc1nc2ccccc2n1C	0.4	0.5	-1.3	0.6	-0.4	-1.4	x	x
CCC(CO)Nc1cccc2c1S(=O)(=O)N(Cc1cn(Cc3ccc(Cl)cc3)nn1)Cc1ccccc1O2 (configuration not stated)	-1.0	x	-1.5	-2.6	-1.2	-5.4	x	x
Cc1ccc(Nc2ccc(C(=O)O)cc2N)cc1	2.6	x	1.1*	1.8	6.8	9.4*	1.3	9.5*
O=C(CC1(O)C(=O)Nc2cc(Cl)cc(Cl)c21)c1ccncc1 (configuration not stated)	-1.1	0.0	-0.6	-0.2	-0.4	11.1*	0.1	0.1

Assay outcomes as filed in PubChem BioAssay.
